# Screens deposited in PubChem BioAssay by National Center for Advancing Translational Sciences (NCATS).
# Shown are actives, neighbours in structure and some others; about 19% of the full set was active somewhere.
# RORgamma inh: qHTS for inhibitors of ROR gamma transcriptional activity | Nuclear receptor ROR-gamma (Mus musculus), P51450 | Drosophila S2 Gal4-RORgamma UAS-luciferase reporter, 20 h | Potency, µM (top dose mostly 53.6 µM), for inactives: at the top dose activity change, negative = inhibition, actives largely listed as inhibitors | hit rate 5.4% among 310,000 | AID 2551, 2010; also: nearly all actives have a fitted effect of over 60% in size
#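 ROR gamma transcriptional activity was tracked as Gal4-UAS luciferase output in stably transfected Drosophila Schneider cells, with compound added 1 hr before 700 uM copper sulfate induction and a 20 hr ambient-temperature incubation.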
# TDP1 inh: qHTS Assay for Inhibitors of Tyrosyl-DNA Phosphodiesterase (TDP1); Tyrosyl-DNA phosphodiesterase 1 (Homo sapiens), Q9NUW8; hit rate 0.28% among 350,000; recombinant TDP1, AlphaScreen DNA substrate cleavage; Potency, µM (series often up to 130 µM), inactives show at the highest dose activity change, negative = inhibition, usual class: inhibitors; also: nearly all actives have a fitted effect of over 40% in size
# Target sequence (Q9NUW8 whole entry, looked up): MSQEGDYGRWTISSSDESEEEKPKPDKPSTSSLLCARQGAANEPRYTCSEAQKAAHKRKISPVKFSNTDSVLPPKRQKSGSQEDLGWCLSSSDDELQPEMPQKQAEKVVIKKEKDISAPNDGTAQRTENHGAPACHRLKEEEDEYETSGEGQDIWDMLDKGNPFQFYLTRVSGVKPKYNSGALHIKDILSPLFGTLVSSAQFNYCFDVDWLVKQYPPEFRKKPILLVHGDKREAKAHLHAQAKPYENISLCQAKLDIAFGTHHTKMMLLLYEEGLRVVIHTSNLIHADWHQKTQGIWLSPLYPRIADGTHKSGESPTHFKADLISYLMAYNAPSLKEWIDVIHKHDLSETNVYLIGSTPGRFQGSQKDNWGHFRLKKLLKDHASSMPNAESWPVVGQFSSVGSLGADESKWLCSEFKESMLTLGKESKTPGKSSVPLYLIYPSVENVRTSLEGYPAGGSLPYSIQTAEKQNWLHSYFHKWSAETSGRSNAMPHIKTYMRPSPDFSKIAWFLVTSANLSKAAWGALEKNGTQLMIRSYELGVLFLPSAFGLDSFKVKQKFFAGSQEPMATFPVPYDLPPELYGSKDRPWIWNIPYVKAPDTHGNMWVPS
#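 E. coli-derived human Tdp1, 1 nM final. Cpd preinc 15 min RT; substrate 15 nM final, 5 min RT; AS bead mix 10 ug/ml final, 10 min RT. Signal loss = tyrosine-FITC cleavage. No-enzyme wells = max signal.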
# TDP1 cell noCPT: qHTS for Inhibitors of human tyrosyl-DNA phosphodiesterase 1 (TDP1): qHTS in cells in absence of CPT; Potency, µM (highest dose often 46.2 µM), for inactives: top-dose activity change, negative = growth inhibition, actives largely listed as inhibitors; hit rate 15% among 420,000; DT40 Tdp1-/- hTDP1 cells, no CPT, ATP luminescence, 48 h; AID 686978, 2013; also: nearly all actives have a fitted effect of over 55% in size
#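 No-CPT arm: Tdp1-/-;hTDP1 DT40 cells (400/well) plus compounds, incubated ≥48 hr at 37 °C. Readout CellTiter-Glo luminescence.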
# VP16 counter: VP16 counterscreen qHTS for inhibitors of ROR gamma transcriptional activity | Drosophila S2 Gal4-VP16 UAS-luciferase, luminescence, 20 h | Potency, µM (top dose mostly 53.6 µM), inactives show top-dose activity, negative = inhibition, actives largely listed as inhibitors | hit rate 3.5% among 310,000 | AID 2546, 2010;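 also: Gal4-VP16 expression switched on by copper sulfate through the metallothionein promoter; nearly all actives have a fitted effect of over 50% in size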
# TDP1 cell CPT: qHTS for Inhibitors of human tyrosyl-DNA phosphodiesterase 1 (TDP1): qHTS in cells in presence of CPT | chicken DT40 Tdp1-/-;hTDP1 cells + 20 nM CPT, ATP luminescence, 48 h | hit rate 12% among 420,000 | AID 686979, 2013 | Potency, µM (top dose mostly 46.2 µM), for inactives: top-dose activity change, negative = growth inhibition, usual class: inhibitors; also: nearly all actives have a fitted effect of over 55% in size
#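 Chicken DT40 Tdp1-/- cells complemented with human TDP1, 400 cells/well, exposed to compounds plus 20 nM camptothecin for at least 48 h at 37 C; viability read as ATP content by CellTiter-Glo luminescence.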
# The depositor's hits bear a star; ? = inconclusive; · = no result given; [ ] = dose if it differs, or a comment. Calls follow the shape of the dose curve; as a rule, active = well fitted curve in the direction sought with a large enough effect; inconclusive = small, poorly fitted or top-dose-only effect, or another doubt; inactive = no such curve, though single readings can be large; an effect the other way counts as inactive or inconclusive. % is scaled to controls: 0 for no effect and ±100 for the full control effect; potency is read from the fitted curve at half-maximal effect.
SMILES,RORgamma inh,TDP1 inh,TDP1 cell noCPT,VP16 counter,TDP1 cell CPT
COc1ccc(CNC(=O)c2csc(Cc3ccccc3)n2)cc1,-18.8%,2.8%,-26.1%,?,-2.6%
CCOC(=O)Cc1c(C)nc2cc(-c3ccc(Cl)cc3)[nH]n2c1=O,-4.9%,4.5%,-22.3%,-6.8%,-22.4%
CCOc1cc(S(=O)(=O)NCCc2ccc(OC)c(OC)c2)c(OCC)cc1-n1cnnn1,1.0%,-3.4%,4.6%,-0.2%,5.6%
O=C(/C=C/c1ccc2c(c1)OCCCO2)c1ccc2ccccc2c1O,-15.0%,11.6%,11.6µM*,-5.1%,?
c1ccc2c(c1)SCc1c-2[nH]c2ccccc12,4.47µM*,18.7%,·,10µM*,·
CSc1ccccc1C(=O)NCCSc1ccc(C)cc1,-10.0%,2.3%,?,4.6%,2.6%
CCCC(=O)N1CCC1(C)C(=O)Nc1ccc2nc(C)ccc2c1 (stereo not given),·,·,-29.0%,·,-17.7%
COc1ccc2c(c1)CCC/C2=N/OC(=O)c1ccccc1OC,3.8%,1.3%,?,1.8%,-18.6%
COc1ccc(CN2C(=O)C(O)(CC(=O)c3c(C)n[nH]c3C)c3ccccc32)cc1OC (stereo not given),1.1%,5.4%,?,-5.0%,?
CCOC(=O)c1cc([N+](=O)[O-])cc([N+](=O)[O-])c1Sc1ncnc2nc[nH]c12,·,·,2.59µM*,·,1.84µM*
CCCCc1ccc(NS(=O)(=O)c2ccc(N3CCCCS3(=O)=O)cc2)cc1,·,-1.2%,?,·,?
Cc1ccc2nc(-c3ccc(NC(=O)CN(c4ccccc4C)S(C)(=O)=O)cc3)sc2c1,18.4%,5.3%,14.6µM*,-0.6%,20.6µM*
CCOC(=O)C1CCN(Cc2ccc(O)c3ncccc23)CC1,2.82µM*,8.2%,3.66µM*,5.01µM*,4.61µM*
CC(=O)Oc1ccc(C(c2ccc(OC(C)=O)cc2)c2ccccn2)cc1,-1.7%,8.2%,15µM*,-3.4%,?
S=c1sc(SCCOc2ccccc2)nn1-c1ccccc1,-14.6%,-13.5%,4.2%,17.8%,3.1%
CN(C)c1ccc(C(=O)Nc2cccc(S(=O)(=O)N3CCCC3)c2)cc1,·,4.3%,?,·,?
Cc1ccc(NC(=O)C(=O)NCC(c2cccnc2)N2CCN(Cc3ccccc3)CC2)cc1Cl (stereo not given),·,-6.5%,7.31µM*,·,10.3µM*
CC(C)(C)c1ccc(CN2N=Nc3ccccc3S2(=O)=O)cc1,23.0%,9.3%,7.31µM*,1.58µM*,5.8µM*
O=C(CCSc1ccccc1)Nc1nc2c(s1)CCCC2,-35.1%,4.7%,10.3µM*,-6.1%,?
Cc1ccc(CNC(=O)[C@H](C)N2C(=O)N3CCc4c([nH]c5ccccc45)[C@@]3(C)C2=O)cc1,-0.8%,·,?,-10.6%,?
CCCOc1ccc(NC(=O)CC2C(=O)N(c3ccccc3)C(=O)N2CCC(C)C)cc1 (stereo not given),·,2.8%,14.6µM*,·,?
O=C(NCCc1ccco1)C(=O)NCC1OCCCN1S(=O)(=O)c1ccc(F)cc1 (stereo not given),2.4%,2.5%,14.6%,0.0%,-24.2%
CC1=C(C(=O)OCc2ccccc2)C(c2cccnc2)n2ncnc2N1 (stereo not given),12.1%,-2.0%,14.6µM*,-2.2%,18.4µM*
Nc1nc2ccc(Br)cc2o1,·,·,-2.3%,·,5.0%
CSc1ccc(C(=O)NCC(=O)O)cc1[N+](=O)[O-],-4.7%,4.1%,-7.7%,0.1%,?
SMILES,RORgamma inh,TDP1 inh,TDP1 cell noCPT,VP16 counter,TDP1 cell CPT
Cc1ccc(OCC(=O)N/N=C/c2ccc([N+](=O)[O-])o2)cc1,?,-1.1%,13µM*,?,16.4µM*
COc1ccc(OCC(=O)NS(=O)(=O)c2ccccc2)cc1,-32.2%,7.4%,-3.3%,-0.8%,2.5%
O=C(Cn1cnc2c(cnn2-c2ccccc2)c1=O)NCCc1ccccc1,-8.5%,-3.3%,-23.8%,-7.4%,-18.6%
CCn1c(SCC(=O)c2c(N)n(C3CC3)c(=O)[nH]c2=O)nnc1-c1ccoc1C,·,3.1%,11.6%,·,-1.7%
CNc1ccc(-c2nc(-c3ccncc3)no2)cc1[N+](=O)[O-],·,5.7%,-6.2%,·,-14.1%
CCOC(=O)c1c(C)[nH]c(C(=O)CSc2nnnn2-c2ccccc2)c1C,10.5%,2.0%,-17.8%,1.8%,1.8%
CC(C)(C)c1ccc(CC(=O)N2CCC2(C)C(=O)NCc2cccc3ccccc23)cc1 (stereo not given),·,·,25.9µM*,·,23.1µM*
CCOC(=O)C1=C(C)NC(=O)NC1c1c(OC)ccc2ccccc12 (stereo not given),17.0%,·,-12.9%,-0.9%,-10.0%
Cc1cccc(NC(=O)c2nc[nH]c2C(=O)NCCCCNC(=O)c2[nH]cnc2C(=O)Nc2cccc(C)c2)c1,·,0.9%,20.6µM*,·,14.6µM*
CCc1cccc(C)c1NC(=O)c1cc(CN2CCCC2)on1,·,0.6%,-19.4%,·,1.2%
COc1cc2c(=O)n(Cc3ccccc3)c(=O)n(CC(=O)NCCc3ccccc3)c2cc1OC,-4.7%,4.9%,14.6µM*,13.1%,7.31µM*
COC(=O)c1cc([N+](=O)[O-])c(-n2cncn2)c([N+](=O)[O-])c1,-0.9%,0.0%,5.8µM*,-3.6%,5.8µM*
O=C(O)c1cccc(NC(=O)c2cn(-c3ccccc3)nc2-c2cc3ccccc3o2)c1,?,0.0%,?,-6.9%,?
CCOC(=O)c1ccccc1NC(=O)Cn1c(=O)n(CCC(=O)NCc2ccccc2OC)c(=O)c2ccccc21,·,-3.6%,16.4µM*,·,?
COC(=O)C1=CN(Cc2ccc(F)cc2)C=C(C(=O)OC)C1c1cc(OC)c(OC)c(OC)c1,20.4%,·,0.8%,4.0%,-4.6%
Cc1ccccc1CNC(=O)C1CCN(c2nnc(-n3c(C)ccc3C)s2)CC1,·,5.1%,?,·,16.4µM*
O=C(CNS(=O)(=O)c1ccc(Br)s1)NCC1COc2ccccc2O1 (stereo not given),-16.9%,0.9%,?,12.6µM*,?
COC(=O)c1cn(C(=O)c2ccc(OC)c(OC)c2)c2ccccc12,29.9%,·,?,2.6%,?
CC(=O)c1cccc(CN(C)CC2CCCN(CCc3ccccc3C)C2)c1 (stereo not given),-30.3%,·,?,-13.6%,16.4µM*
COC(=O)[C@H](C)NC(=O)Nc1ccc(OC)cc1OC,?,4.9%,-10.7%,-1.2%,-7.9%
Cc1ccc(C(O)c2ncc(-c3ccccc3Cl)[nH]2)c(C)c1 (stereo not given),·,·,-23.3%,·,?
